Our source for the residual activity values is ChEMBL document CHEMBL2218924, “A broad activity screen in support of a chemogenomic map for kinase signalling research and drug discovery” (Biochem J, 2013).

In assay [1] the target is Insulin receptor (Homo sapiens) (UniProt P06213). As to conditions: at 1 µM.
Assay [2] has the same target. Particulars: at 10 µM.
In assay [3] the target is Interleukin-1 receptor-associated kinase 1 (Homo sapiens) (UniProt P51617). As to conditions: at 1 µM.
Assay [4] shares this target. As to conditions: at 10 µM.
Assay [5] has as its target T1, Interleukin-1 receptor-associated kinase 4 (Homo sapiens) (UniProt Q9NWZ3).
T1 sequence (whole entry): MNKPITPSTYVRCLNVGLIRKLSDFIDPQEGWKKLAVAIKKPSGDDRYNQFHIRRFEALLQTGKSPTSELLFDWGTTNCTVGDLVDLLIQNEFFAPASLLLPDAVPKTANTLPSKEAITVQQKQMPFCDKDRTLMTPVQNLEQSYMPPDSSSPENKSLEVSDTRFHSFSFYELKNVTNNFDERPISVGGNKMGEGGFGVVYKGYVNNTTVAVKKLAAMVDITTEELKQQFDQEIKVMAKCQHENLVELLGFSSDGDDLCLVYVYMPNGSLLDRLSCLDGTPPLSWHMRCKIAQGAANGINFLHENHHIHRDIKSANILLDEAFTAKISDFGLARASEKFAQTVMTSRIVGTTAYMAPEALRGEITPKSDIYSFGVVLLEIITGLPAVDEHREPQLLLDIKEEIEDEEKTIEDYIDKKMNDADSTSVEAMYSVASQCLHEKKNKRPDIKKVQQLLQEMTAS
Particulars: at 1 µM.

The target of assay [6] is T1, Interleukin-1 receptor-associated kinase 4 (Homo sapiens). As to conditions: at 10 µM.
Assay [7] addresses Insulin receptor-related protein (Homo sapiens) (UniProt P14616). Particulars: at 10 µM.
Assay [8] has as its target T2, Tyrosine-protein kinase ITK/TSK (Homo sapiens) (UniProt Q08881).
T2 sequence (whole entry): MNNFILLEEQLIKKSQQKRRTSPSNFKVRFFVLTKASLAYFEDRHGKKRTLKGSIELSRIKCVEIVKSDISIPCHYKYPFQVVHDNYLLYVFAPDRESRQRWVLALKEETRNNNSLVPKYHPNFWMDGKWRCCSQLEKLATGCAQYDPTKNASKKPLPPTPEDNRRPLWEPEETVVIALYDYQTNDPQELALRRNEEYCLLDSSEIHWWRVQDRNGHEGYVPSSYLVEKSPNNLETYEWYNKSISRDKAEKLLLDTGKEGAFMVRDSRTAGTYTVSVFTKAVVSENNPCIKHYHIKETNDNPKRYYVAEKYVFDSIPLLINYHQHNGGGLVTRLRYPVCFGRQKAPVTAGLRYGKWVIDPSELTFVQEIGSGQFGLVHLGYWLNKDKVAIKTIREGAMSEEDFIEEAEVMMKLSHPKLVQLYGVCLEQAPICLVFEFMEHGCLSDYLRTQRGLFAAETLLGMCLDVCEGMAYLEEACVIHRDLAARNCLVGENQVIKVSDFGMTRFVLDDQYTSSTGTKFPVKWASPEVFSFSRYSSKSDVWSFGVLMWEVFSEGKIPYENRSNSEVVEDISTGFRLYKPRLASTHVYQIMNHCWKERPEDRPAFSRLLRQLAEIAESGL
Particulars: at 1 µM.

Assay [9] concerns the target Tyrosine-protein kinase JAK2 (Homo sapiens) (UniProt O60674). Particulars: at 1 µM.
The target is the same in assay [10]. As to conditions: at 10 µM.
Assay [11] addresses T3, Tyrosine-protein kinase JAK3 (Homo sapiens) (UniProt P52333).
T3 sequence (whole entry): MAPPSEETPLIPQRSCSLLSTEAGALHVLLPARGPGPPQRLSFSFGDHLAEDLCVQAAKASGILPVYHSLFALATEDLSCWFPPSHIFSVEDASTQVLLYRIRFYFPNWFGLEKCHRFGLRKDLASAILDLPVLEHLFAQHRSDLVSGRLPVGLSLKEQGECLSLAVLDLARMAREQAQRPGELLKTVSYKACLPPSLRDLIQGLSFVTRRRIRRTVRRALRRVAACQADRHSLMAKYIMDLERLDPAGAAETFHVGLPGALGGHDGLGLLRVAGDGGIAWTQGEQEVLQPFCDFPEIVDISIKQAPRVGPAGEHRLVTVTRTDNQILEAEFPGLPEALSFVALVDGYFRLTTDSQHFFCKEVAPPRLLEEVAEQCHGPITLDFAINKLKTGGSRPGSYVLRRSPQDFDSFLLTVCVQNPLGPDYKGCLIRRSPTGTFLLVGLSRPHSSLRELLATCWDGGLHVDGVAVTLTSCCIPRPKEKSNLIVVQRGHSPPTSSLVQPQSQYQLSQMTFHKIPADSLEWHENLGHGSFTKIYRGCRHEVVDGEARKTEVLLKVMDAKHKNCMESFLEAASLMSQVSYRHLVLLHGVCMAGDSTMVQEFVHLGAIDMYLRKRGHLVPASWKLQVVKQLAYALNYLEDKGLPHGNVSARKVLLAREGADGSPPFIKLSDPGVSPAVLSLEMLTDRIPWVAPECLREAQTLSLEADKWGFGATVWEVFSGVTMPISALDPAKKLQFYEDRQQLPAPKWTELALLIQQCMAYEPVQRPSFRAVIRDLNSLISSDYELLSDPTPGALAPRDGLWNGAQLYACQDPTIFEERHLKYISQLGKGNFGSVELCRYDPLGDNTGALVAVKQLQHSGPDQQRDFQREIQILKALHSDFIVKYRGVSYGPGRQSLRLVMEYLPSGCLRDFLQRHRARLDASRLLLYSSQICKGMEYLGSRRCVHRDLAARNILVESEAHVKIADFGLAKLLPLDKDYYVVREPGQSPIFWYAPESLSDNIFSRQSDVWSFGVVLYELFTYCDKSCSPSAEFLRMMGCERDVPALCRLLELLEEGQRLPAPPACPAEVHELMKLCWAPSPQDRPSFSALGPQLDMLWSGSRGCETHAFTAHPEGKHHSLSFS
Particulars: at 10 µM.

Assay [12] addresses Mitogen-activated protein kinase 8 (Homo sapiens) (UniProt P45983). As to conditions: at 1 µM.
For assay [13] the target is unchanged. As to conditions: at 10 µM.
The target in assay [14] is Mitogen-activated protein kinase 9 (Homo sapiens) (UniProt P45984). As to conditions: at 1 µM.
Assay [15] shares this target. Particulars: at 10 µM.
Assay [16] deals with Insulin receptor (Homo sapiens) (UniProt P06213). As to conditions: at 10 µM. The source holds these as a separate data set.
For assay [17], the target named is Insulin receptor-related protein (Homo sapiens) (UniProt P14616). As to conditions: at 1 µM.
Assay [18] concerns the target T2, Tyrosine-protein kinase ITK/TSK (Homo sapiens). Particulars: at 10 µM.
Assay [19] deals with T3, Tyrosine-protein kinase JAK3 (Homo sapiens). Particulars: at 1 µM.
Assay [20] deals with Mitogen-activated protein kinase 10 (Homo sapiens) (UniProt P53779). As to conditions: at 1 µM.
Sequence of Mitogen-activated protein kinase 10 (Homo sapiens) (P53779 whole entry): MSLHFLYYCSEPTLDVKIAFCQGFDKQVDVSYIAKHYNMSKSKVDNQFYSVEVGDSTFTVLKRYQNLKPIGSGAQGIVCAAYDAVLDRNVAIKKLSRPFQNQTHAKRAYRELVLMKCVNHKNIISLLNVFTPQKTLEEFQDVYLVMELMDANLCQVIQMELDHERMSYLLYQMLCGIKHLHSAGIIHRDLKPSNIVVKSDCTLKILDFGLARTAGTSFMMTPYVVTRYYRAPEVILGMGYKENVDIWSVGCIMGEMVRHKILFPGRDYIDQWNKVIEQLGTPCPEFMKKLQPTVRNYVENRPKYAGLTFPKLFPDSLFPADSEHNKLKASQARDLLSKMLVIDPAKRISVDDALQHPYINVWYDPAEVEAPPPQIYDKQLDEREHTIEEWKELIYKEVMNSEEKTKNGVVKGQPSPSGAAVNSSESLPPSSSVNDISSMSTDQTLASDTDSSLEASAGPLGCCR

Sequence of Mitogen-activated protein kinase 9 (Homo sapiens) (P45984 whole entry, looked up): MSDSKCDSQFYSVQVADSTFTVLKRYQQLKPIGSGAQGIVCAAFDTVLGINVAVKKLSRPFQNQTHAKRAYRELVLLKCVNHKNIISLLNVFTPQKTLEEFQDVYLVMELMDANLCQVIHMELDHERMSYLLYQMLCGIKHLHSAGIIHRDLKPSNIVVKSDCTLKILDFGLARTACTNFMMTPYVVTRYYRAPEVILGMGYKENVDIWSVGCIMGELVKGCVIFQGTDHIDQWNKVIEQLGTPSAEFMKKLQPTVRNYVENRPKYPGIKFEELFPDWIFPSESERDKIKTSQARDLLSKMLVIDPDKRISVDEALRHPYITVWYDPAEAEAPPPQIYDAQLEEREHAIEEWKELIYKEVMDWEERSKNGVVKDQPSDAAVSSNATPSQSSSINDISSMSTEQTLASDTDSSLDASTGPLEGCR
Sequence of Interleukin-1 receptor-associated kinase 1 (Homo sapiens) (P51617 whole entry, looked up): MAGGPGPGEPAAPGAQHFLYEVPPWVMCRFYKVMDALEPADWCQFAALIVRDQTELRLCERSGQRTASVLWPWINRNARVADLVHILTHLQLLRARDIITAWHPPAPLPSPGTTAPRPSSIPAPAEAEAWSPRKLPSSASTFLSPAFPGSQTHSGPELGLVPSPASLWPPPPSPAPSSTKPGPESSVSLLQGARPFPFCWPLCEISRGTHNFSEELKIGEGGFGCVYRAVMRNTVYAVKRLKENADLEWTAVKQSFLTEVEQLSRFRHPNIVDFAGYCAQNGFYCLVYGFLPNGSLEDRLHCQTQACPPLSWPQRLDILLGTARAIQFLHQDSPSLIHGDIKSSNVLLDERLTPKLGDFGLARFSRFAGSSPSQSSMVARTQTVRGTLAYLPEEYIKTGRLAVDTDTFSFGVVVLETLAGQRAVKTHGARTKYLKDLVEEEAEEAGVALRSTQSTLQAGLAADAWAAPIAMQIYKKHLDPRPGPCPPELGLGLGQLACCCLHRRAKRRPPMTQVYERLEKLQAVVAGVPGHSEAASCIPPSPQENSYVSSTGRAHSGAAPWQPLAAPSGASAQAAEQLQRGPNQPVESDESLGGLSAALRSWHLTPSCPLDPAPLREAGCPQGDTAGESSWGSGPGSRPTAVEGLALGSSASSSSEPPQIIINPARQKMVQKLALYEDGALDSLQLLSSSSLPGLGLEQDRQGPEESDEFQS
Sequence of Mitogen-activated protein kinase 8 (Homo sapiens) (P45983 whole entry): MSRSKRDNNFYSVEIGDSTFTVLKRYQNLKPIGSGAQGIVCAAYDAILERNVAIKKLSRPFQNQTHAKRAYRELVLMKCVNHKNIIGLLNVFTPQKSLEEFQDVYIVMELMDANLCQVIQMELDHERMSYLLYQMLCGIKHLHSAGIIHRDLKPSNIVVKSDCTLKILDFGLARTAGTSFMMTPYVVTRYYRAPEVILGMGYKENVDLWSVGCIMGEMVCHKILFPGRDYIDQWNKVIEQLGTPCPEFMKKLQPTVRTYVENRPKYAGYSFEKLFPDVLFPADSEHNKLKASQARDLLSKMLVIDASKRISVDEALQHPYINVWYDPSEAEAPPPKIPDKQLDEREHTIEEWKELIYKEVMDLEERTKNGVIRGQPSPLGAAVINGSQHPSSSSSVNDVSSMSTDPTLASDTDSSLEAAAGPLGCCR
Sequence of Insulin receptor (Homo sapiens) (P06213 28-758 limits assumed): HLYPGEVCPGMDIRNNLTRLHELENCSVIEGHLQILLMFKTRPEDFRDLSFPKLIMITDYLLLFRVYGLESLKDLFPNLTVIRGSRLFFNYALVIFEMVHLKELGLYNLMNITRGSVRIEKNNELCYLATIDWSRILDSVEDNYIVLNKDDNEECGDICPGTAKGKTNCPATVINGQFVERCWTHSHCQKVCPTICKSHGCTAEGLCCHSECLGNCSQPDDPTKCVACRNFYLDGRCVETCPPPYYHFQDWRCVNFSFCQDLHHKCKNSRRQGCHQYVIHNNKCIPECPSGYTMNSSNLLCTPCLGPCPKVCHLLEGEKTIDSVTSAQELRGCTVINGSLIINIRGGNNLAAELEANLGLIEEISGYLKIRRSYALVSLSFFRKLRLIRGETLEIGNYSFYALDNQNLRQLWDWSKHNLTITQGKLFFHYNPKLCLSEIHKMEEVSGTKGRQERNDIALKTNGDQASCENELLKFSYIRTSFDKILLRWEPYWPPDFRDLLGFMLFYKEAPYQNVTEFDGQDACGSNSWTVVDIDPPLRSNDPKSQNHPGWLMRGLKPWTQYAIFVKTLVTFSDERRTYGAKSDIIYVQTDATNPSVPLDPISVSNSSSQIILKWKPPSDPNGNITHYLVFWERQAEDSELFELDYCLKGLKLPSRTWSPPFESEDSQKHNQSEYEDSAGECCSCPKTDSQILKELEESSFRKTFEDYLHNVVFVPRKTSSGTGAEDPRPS
Sequence of Insulin receptor (Homo sapiens) (P06213 763-1382 limits assumed): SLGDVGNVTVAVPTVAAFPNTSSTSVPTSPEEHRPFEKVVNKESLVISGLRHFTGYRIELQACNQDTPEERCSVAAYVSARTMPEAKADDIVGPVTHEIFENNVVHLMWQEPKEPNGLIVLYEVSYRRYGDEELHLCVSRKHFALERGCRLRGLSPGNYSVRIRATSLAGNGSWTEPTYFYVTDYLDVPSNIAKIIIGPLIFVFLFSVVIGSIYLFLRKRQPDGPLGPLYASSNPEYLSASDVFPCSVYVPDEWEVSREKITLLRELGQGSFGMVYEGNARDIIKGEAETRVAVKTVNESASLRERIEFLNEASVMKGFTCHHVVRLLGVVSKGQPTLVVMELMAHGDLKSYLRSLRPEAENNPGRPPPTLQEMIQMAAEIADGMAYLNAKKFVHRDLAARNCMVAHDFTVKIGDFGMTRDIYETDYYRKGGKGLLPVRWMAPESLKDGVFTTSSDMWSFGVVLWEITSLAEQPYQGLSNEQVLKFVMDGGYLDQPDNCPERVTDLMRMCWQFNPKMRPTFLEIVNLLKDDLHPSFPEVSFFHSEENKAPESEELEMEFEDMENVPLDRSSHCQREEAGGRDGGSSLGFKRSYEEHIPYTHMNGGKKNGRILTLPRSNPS
Sequence of Insulin receptor-related protein (Homo sapiens) (P14616 27-742 limits assumed): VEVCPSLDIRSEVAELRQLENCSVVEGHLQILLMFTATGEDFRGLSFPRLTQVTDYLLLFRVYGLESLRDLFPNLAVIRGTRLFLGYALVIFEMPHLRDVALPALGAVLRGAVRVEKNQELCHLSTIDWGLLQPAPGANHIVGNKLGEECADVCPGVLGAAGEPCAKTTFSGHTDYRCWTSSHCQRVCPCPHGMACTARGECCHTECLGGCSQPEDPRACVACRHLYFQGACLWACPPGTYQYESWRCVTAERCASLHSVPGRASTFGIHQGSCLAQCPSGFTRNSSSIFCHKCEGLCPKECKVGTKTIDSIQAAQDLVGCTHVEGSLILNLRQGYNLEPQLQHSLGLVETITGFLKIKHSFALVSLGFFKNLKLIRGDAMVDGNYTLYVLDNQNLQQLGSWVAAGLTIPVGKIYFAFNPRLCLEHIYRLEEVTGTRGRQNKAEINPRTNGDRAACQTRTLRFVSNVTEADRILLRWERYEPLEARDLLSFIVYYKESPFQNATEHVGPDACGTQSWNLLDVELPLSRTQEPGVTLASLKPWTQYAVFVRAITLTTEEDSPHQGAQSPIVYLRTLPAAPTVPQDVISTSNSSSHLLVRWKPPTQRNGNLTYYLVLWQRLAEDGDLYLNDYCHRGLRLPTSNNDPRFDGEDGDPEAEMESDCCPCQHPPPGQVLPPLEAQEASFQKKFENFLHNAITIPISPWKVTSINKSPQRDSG
Sequence of Insulin receptor-related protein (Homo sapiens) (P14616 747-1297 limits assumed): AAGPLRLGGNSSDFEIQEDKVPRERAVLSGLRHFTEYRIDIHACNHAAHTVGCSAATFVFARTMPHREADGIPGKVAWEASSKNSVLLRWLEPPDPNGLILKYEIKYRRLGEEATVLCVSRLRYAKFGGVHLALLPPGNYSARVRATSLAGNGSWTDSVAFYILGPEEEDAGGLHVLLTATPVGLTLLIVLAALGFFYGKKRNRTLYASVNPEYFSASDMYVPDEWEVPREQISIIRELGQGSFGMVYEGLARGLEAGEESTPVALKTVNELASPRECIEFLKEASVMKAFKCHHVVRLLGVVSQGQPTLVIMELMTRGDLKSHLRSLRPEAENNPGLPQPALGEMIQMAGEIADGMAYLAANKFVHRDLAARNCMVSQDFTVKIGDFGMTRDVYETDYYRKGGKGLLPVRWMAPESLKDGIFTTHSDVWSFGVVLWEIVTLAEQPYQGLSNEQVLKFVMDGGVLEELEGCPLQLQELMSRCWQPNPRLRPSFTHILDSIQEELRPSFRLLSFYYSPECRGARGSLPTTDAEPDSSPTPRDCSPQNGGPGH

Take `O=C1Cc2c([nH]c3ccc(Br)cc23)-c2ccccc2N1`: the residual activity in assay [1] turned out to be 93%; in assay [2], 81%; in [3], 94%; in assay [4], 68%; in assay [5], 81%; in [6], 36%. The residual activity in assay [7] is 82%; in [8], 83%; in [9], 100%; in assay [10], 71%; in [11] it was 71%; in assay [12] it was 95%. Also, the residual activity turned out to be 88% in assay [13], 87% in assay [14] and 97% in assay [15].
For `CCN(CC)CCNC(=O)c1c(C)[nH]c(/C=C2\C(=O)Nc3ccc(Cl)cc32)c1C`, the residual activity in [16] is 6%; in assay [1], 8%; in assay [2], 0%; in assay [3], 9%; in assay [4], 0%; in assay [5] it was 22%. Moreover, the residual activity turned out to be 7% in assay [6]; 13% in assay [17]; 0% in [7]; 21% in assay [8]; 2% in assay [18]; 72% in assay [9]. Also, the residual activity in assay [10] came to 20%; in [19], 62%; in [11], 16%; in [12], 97%; in assay [13], 82%; in assay [20] it was 80%.
For the molecule `CCCC(=O)Oc1ccc2[nH]c(C(=O)c3cc4ccccc4[nH]3)cc2c1`, the residual activity in assay [16] turned out to be 77%; in assay [1], 90%; in [2], 89%; in assay [3] it was 85%; in assay [4] it was 69%; in assay [17], 134%. Further, the residual activity in assay [7] was found to be 80%; in assay [8], 105%; in [18] it was 101%; in assay [9] it was 103%; in assay [10], 100%; in assay [12], 94%. The residual activity in assay [13] was determined as 81%; in assay [15], 89%; in assay [20], 69%.
Turning to `O=C1C(Cl)=C(N2C(=O)CCC2=O)C(=O)c2ccccc21`, the residual activity worked out at 87% in [16]; 89% in assay [1]; 93% in assay [2]; 85% in [3]; 75% in assay [5]; 83% in assay [6]. Further, the residual activity was determined as 100% in assay [19]; 89% in assay [11]; 96% in [12]; 86% in assay [13]; 89% in assay [14]; 102% in [15]. In addition, the residual activity in assay [20] was determined as 88%.
As to `Cn1sc(=O)n(Cc2ccccc2)c1=O`, the residual activity is 82% in [16]; 96% in assay [1]; 93% in assay [2]; 74% in assay [5]; 76% in assay [6]; 97% in assay [8]. For the same molecule, the residual activity was found to be 83% in assay [18]; 91% in assay [9]; 98% in [10]; 89% in assay [12]; 88% in assay [13]; 91% in assay [14]. The residual activity turned out to be 93% in assay [15] and 75% in assay [20].
On to `CN(C)S(=O)(=O)c1ccc2c(c1)/C(=C/c1cc3c([nH]1)CCCC3)C(=O)N2`, for which the residual activity in assay [16] was 88%; in [2], 95%; in assay [3] it was 9%; in [4], 0%; in assay [5] it was 19%; in [6], 17%. In addition, the residual activity turned out to be 85% in [17]; 77% in [7]; 23% in [8]; 22% in assay [18]; 67% in assay [9]; 25% in assay [10]. Also, the residual activity was 66% in assay [19]; 48% in assay [11]; 99% in assay [12]; 94% in assay [13]; 89% in assay [20].
As for `O=C(Nc1ccc(Cl)cc1)c1ccccc1NCc1ccncc1`, the residual activity in [16] came to 79%; in assay [1], 102%; in [2], 100%; in [9] it was 129%; in assay [10] it was 74%; in assay [12] it was 120%. Also, the results for the residual activity in [13] and in [20] were 129% and 72%, respectively.
Take `Nc1ncnc2[nH]nc(Nc3ccc(F)cc3)c12`: the residual activity is 103% in [16]; 97% in assay [1]; 90% in assay [2]; 93% in assay [3]; 101% in assay [4]; 58% in [6]. Also, the residual activity in assay [17] was 124%; in assay [7] it was 106%; in [8], 103%; in assay [18] it was 78%; in assay [9] it was 103%; in [10], 93%. Also, the residual activity in [19] amounted to 101%; in assay [11] it was 90%; in [12], 105%; in [13], 93%; in assay [14] it was 92%; in assay [15], 93%. Besides, the residual activity in assay [20] stood at 98%.
For the molecule `O=c1cc(N2CCNCC2)oc2c(-c3ccccc3)cccc12`, the residual activity in [16] was 94%; in [3], 92%; in [4] it was 76%; in [5], 93%; in [6], 96%; in assay [7], 70%. Moreover, the residual activity in [8] worked out at 83%; in [18], 93%; in assay [10] it was 101%; in assay [19], 94%; in [11], 78%; in [13], 84%. In addition, the results for the residual activity in assay [15] and in assay [20] were 97% and 73%, respectively.
For `CC(C)c1nn(-c2c(Cl)cccc2Cl)c2nc(Cc3ccc(OCCO)cc3)[nH]c(=O)c12`, the residual activity in assay [1] came out at 102%; in assay [2], 99%; in assay [3], 103%; in assay [4], 84%; in assay [5], 104%; in [6], 91%. Moreover, the residual activity is 98% in assay [8]; 96% in [18]; 85% in assay [9]; 100% in assay [10]; 103% in assay [19]; 106% in [11]. The residual activity is 94% in assay [13], 99% in [14], 86% in assay [15] and 81% in [20].
For the molecule `O=C(CCCc1ccc(-c2ccccc2F)cc1)Nc1ccc(O)cc1`, the residual activity in [16] is 102%; in assay [1], 97%; in assay [2], 97%; in [3] it was 78%; in [5], 93%; in assay [6] it was 82%. Besides, the residual activity in [17] came to 88%; in assay [7], 98%; in assay [8], 90%; in assay [18], 98%; in assay [9], 108%; in assay [10], 111%. The residual activity in assay [19] was found to be 104%; in assay [11] it was 104%; in assay [12], 99%; in assay [13], 98%; in [14], 93%; in [15], 99%. For the same molecule, the residual activity in [20] came out at 109%.
For `O=C1Nc2ccc(Cl)cc2/C1=C/c1cc(Cl)c(O)c(Cl)c1`, the residual activity worked out at 63% in [16]; 95% in assay [1]; 57% in [2]; 84% in assay [3]; 81% in [4]; 75% in [5]. Moreover, the residual activity is 51% in [6]; 111% in assay [17]; 74% in assay [7]; 98% in [9]; 69% in [10]; 75% in assay [19]. Also, the residual activity in assay [11] turned out to be 28%; in assay [12], 95%; in assay [13], 69%; in assay [20], 64%.
